Sampled rows, rich in hits. Any-hit rate of the full collection: about 6.5%.
FMDV antiviral – antivirals against foot and mouth disease virus; FMDV antiviral cell-based qHTS; Potency, µM (doses to about 57.9 µM), without a hit: top-dose activity change, negative = inhibition, usual class: inhibitors; actives 1.2% (n = 410,000); AID 1159524; calls by dose curve; tested in HEK293T cells; note: read-out not given here; potency is the fitted concentration of half-maximal effect; nearly all actives have a fitted effect of over 45% in size
HCMV inh – blocks human cytomegalovirus replication; HFF cells, HCMV-luciferase reporter, 72 h; active compounds read low; activity change, negative = inhibition, % at 57.5 µM; actives 4.5% (n = 410,000); AID 1259415; in the data active = activity change below about -60%; inconclusive = no clear call, values can overlap the other calls; inactive = above about -39%
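Screen run at 2 compound doses on HFFs infected with reporter HCMV, MOI 1 PFU/cell. Luciferase activity from cell lysates at 72 h post infection gave inhibition relative to buffer-only and Salinomycin wells.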
MARV entry inh – inhibitors of Marburg virus binding or cell entry. Potency, µM (top dose mostly 37.8 µM), for the others: top-dose activity change, negative = inhibition, hits mostly inhibitors. AID 540276. Marburg virus pseudotyped entry inhibition, cell reporter. actives 1.8% (n = 300,000); calls by dose curve; tested in HEK293 cells; note: potency is the fitted concentration of half-maximal effect
Lassa entry inh – blocks Lassa virus binding to or entry into cells; Potency, µM (highest dose often 37.9 µM), without a hit: at the top dose activity change, negative = inhibition, usual class: inhibitors; Lassa virus pseudotype entry inhibition, cell reporter; AID 540256; actives 1.2% (n = 300,000); calls by dose curve; tested in HEK293 cells; note: potency is the fitted concentration of half-maximal effect; nearly all actives have a fitted effect of over 50% in size
VACV mCherry inh – vaccinia inhibition (mCherry reporter). Vaccinia virus mCherry reporter infection, fluorescence. Potency, µM (series often up to 36.5 µM), inactives show at the highest dose activity change, negative = inhibition, hits mostly inhibitors. actives 0.63% (n = 310,000); calls by dose curve; tested in A549 cells; note: potency is the fitted concentration of half-maximal effect; nearly all actives have a fitted effect of over 35% in size
VACV Venus inh – inhibitors of vaccinia virus (Venus reporter); actives 0.46% (n = 330,000); Potency, µM (top dose mostly 36.5 µM), for inactives: at the top dose activity change, negative = inhibition, usual class: inhibitors; AID 720580; Vaccinia virus Venus reporter expression, fluorescence; calls by dose curve; tested in A549 cells; note: potency is the fitted concentration of half-maximal effect; nearly all actives have a fitted effect of over 30% in size
* marks the source's active call; other numbers are inactive results; i = inactive; ? = inconclusive; . = no result shown; + = active, no number; [ ] = another dose, or the depositor's remark. % is set by controls: 0 for no effect and ±100 for the full control effect.

SMILES	FMDV antiviral	HCMV inh	MARV entry inh	Lassa entry inh	VACV mCherry inh	VACV Venus inh
CC1=Nc2ccccc2/C1=C/c1sc(=N)n(-c2nccs2)c1O	?	.	10µM*	10µM*	-19.5%[1.46 µM]	?
CCOc1ccc(NC(=O)Cn2cnc3sc(C)c(S(=O)(=O)N4CCN(c5ccccc5OC)CC4)c3c2=O)cc1	0.0%	-1.4	?	-22.0%[46.1 µM]	17.8%	-3.3%
Cc1cc(Nc2cccc(Cl)c2)nc2ccc(NC(=O)Cc3c(F)cccc3Cl)cc12	-2.8%	-39.6	.	-13.4%[46.1 µM]	-10.4%	-18.4%
COc1cccc(/C(O)=C2\C(=O)C(=O)N(c3ccccn3)[C@H]2c2ccccc2OC)c1	.	.	0.8%	.	.	.
CC(=O)Nc1ccc(Cl)cc1C(=O)c1ccc[nH]1	-9.0%	-18.1	.	.	-1.0%	-18.3%
COc1ccccc1NC(=O)c1ccc(NC(=O)COC(=O)C2(C)CC2(Cl)Cl)cc1 (stereo unspecified)	35.5µM*	-13.3	-32.3%	-17.6%	-26.4%	-16.6%
Cc1ccn(CCC(=O)N2CCOc3ccc(C(O)C4CCCCC4)cc3C2)n1 (stereo unspecified)	-7.6%	.	.	.	-12.7%	-5.0%
Cc1ccc(SCc2cc(=O)[nH]c(N3CCN(Cc4ccccc4)CC3)n2)cc1	-24.5%	-8.1	-17.0%	-11.3%	.	-5.2%
Cc1sc2ncnc(N3CCC(C(=O)Nc4ccc(S(N)(=O)=O)cc4)CC3)c2c1C	?	-78.6*	.	.	.	.
COc1ccc(NC(=O)CSc2nnc3ccc(-c4cccnc4)nn23)cc1	-1.3%	?	-5.9%	10.2%	-21.6%	-10.6%
O=C(CC(=O)N/N=C/c1ccc(C(=O)O)cc1)NCCc1ccccc1	-0.6%	-97.2*	.	.	.	.
CCCN(CC(=O)Nc1cc(Cl)cc(Cl)c1)CC(=O)Nc1ccc(F)c(F)c1F	-22.8%	-87.3*	?	?	?	?
C=CCn1c(O)c(N=NC(=S)Nc2ccccc2C)c2cc(S(=O)(=O)N3CCOCC3)ccc21	-25.7%	-73.6*	?	?	-18.6%	-10.0%
Cc1ccccc1NC(=O)c1ccccc1OCC(=O)Nc1ccc(Br)cc1	.	.	.	.	-12.3%	-23.9%
O=c1c(S(=O)(=O)c2ccccc2)cn(Cc2cccc(F)c2)c2cc(N3CCOCC3)c(F)cc12	-15.0%	-70.8*	.	?	-9.2%	-20.3%
COc1ccc(CCn2c(=N)c(C(=O)NCCN3CCOCC3)cc3c(=O)n4cccc(C)c4nc32)cc1OC	-21.2%	-95.3*	.	.	.	.
Cc1cccc(NC(=O)N2CCN(Cc3ccc4c(c3)OCO4)CC2)c1C	-21.4%	-74.8*	.	.	.	.
CC(C)(C)c1cc(C(=O)N/N=C/c2ccc(F)cc2)n(-c2ccccc2)n1	-6.3%	-74.4*	?	-22.4%	-11.1%	-22.8%
COc1ccnc(Oc2ccc(F)cc2)c1C(=O)N/C=N/OCc1ccc(F)cc1Cl	.	-9.9	?	8.7%	i	-15.2%
O=C(c1cc(COc2ccc3ncccc3c2)on1)N1CCC(O)CC1	-26.8%	-82.4*	?	-25.5%	-29.8%	-19.7%
CCOC(=O)c1sc(Nc2ccccc2Cl)nc1C	51.8%	63.9	.	.	.	.
Cc1nnc(-c2ccc(C)c(-c3ccc(C(=O)NCc4ccc(Cl)cc4)cc3)c2)o1	.	.	.	0.628µM*	.	.
c1ncc2snnc2n1	.	.	.	.	-21.5%	-15.4%
Cc1ncc(CN2CCCC(C(=O)c3cccc(OC(C)C)c3)C2)s1 (stereo unspecified)	?	-68.8*	.	.	.	.
COc1ccc(OCC(O)CN(C)C(=O)/C=C/c2cccc([N+](=O)[O-])c2)cc1 (stereo unspecified)	-23.5%	-78.0*	0.2%[46.1 µM]	7.0%	-20.2%	6.4%
SMILES	FMDV antiviral	HCMV inh	MARV entry inh	Lassa entry inh	VACV mCherry inh	VACV Venus inh
CC(=O)N(C)c1ccc(/C=C2\C=Cc3ccccc32)cc1	.	.	.	.	14.9%	-16.0%
CCC1(C2CCN(C(=O)c3cc4ccccc4o3)CC2)NC(=O)N(CCc2scnc2C)C1=O (stereo unspecified)	14.2%	.	.	.	-17.8%	-10.0%
O=C(CN1CCN(c2ccc(O)cc2)CC1)Nc1ccccc1C(=O)NCCc1ccccc1	-19.7%	-60.5*	.	.	.	.
O=C(c1ccco1)N1CCN(C(=O)c2cc3sccc3n2Cc2ccccc2)CC1	-27.6%	-70.9*	-6.4%	?	.	.
COc1cccc(NC(=O)c2c(N3CCCC3=O)c3cc(C)ccc3n2C)c1	?	-9.3	.	14.5%[46.1 µM]	-6.4%	5.5%
O=C(NCc1ccccc1)C1=C[C@H](c2csc3ccccc23)C[C@H](OCc2ccc(CO)cc2)O1	3.9%	-61.0*	.	.	-23.6%	?
CC1=C(C(=O)Nc2cccc(C(=O)NC(C)C)c2)SCCO1	-7.8%	-25.4	7.1%[46.1 µM]	-18.3%[46.1 µM]	i	-10.8%
Cc1ccc(NC(=O)C(C)c2cccc(C(=O)c3ccccc3)c2)cc1O (stereo unspecified)	?	-62.3*	?	?	?	?
CCCNC(=O)NCCC12CC3CC(CC(C3)C1)C2	19.9%	-26.1	-0.4%[46.1 µM]	2.51µM*	i	-25.4%
O=C(Nc1ccc(N2CCOCC2)cc1)c1ccncc1	20.1%	2.3	17.8%	3.9%	.	-0.2%
O=C1ON=C(c2ccccc2)/C1=C/c1ccc(OS(=O)(=O)c2ccccc2)cc1	31.6µM*	-32.0	8.7%	11.6%	-13.7%	-5.1%
O=C(OCc1cn([C@@H]2CN(CC3CCCCC3)[C@@H](c3ccccc3)C[C@H]2O)nn1)c1ccccc1	-8.8%	-14.4	.	.	?	-21.1%
CCc1ccc(/C=C2/SC(=S)N(CCCC(=O)Nc3ccccc3C(=O)O)C2=O)cc1	?	-35.4	-27.2%[46.1 µM]	-28.5%[46.1 µM]	-25.2%	-2.8%
O=C1CCC2CCCCC2O1 (stereo unspecified)	.	.	-0.5%	.	.	.
COc1ccccc1CNC(=O)COC(=O)/C=C/c1ccc2ccccc2n1	23.4%	-62.1*	.	.	.	.
COc1cccc(N2CCN(C(=O)C3CCCN(S(=O)(=O)c4cccc5nsnc45)C3)CC2)c1 (stereo unspecified)	-23.8%	-7.7	?	?	-16.8%	1.0%
O=C(Oc1c(Cl)cc(Cl)c2cccnc12)N1CCOCC1	-0.5%	-16.7	?	?	.	.
COc1ccccc1N=Nc1ccc(O)c2ncccc12	-10.4%	-73.4*	.	.	?	?
O=C1OCC/C1=C\c1ccccc1	-26.9%	51.4	-2.4%	1.5%	i	-9.8%
COC(=O)c1c(-c2ccc(Cl)cc2)noc1N1CCN(c2ccc(OC)cc2)CC1	?	-4.1	.	5.4%[46.1 µM]	-10.1%	-12.5%
COc1cc(N2CCN(C(C)C)CC2)ccc1Nc1nc(Nc2ccc(F)cc2C(N)=O)c2cc[nH]c2n1	.	.	.	25µM*	.	.
Cc1ccc(C(=O)n2c(N)nc3ccccc32)cc1	10µM*	?	7.94µM*	?	-3.6%	?
CCN1C(=O)[C@@H]2[C@H]3[C@H](O)[C@H](O)CC(=NO[C@H](C)c4cn([C@@H]5COC[C@@H]5O)nn4)[C@@H]3CC[C@H]2C1=O	.	.	-32.4%[14.2 µM]	.	.	.
